Reference: PubChem BioAssay AID1159554 (Broad Institute, 2015)
“And” between values parts separate entries of the source, which are not always exact repeats. Identical values can stand only once. The campaign covered roughly 94,000 compounds. About 2,100 (2.2%) were called active. The sample holds actives, similar compounds and a random draw of the others, so the mix is not that of the screen. Rule as the data show it: active = activity change below about -80%; inconclusive = no clear call, values can overlap the other calls; inactive = above that. Some compounds were tested as several samples or in several runs, with calls that do not always agree.

assay: P. falciparum Dd2 growth inhibitors, primary screen, SYBR Green fluorescence, single dose replicates (AID 1159554); conditions: 72 h, at 10 µM, stronger effect = lower value

Activity change, inactive:
C[C@@H]1CN([C@H](C)CO)S(=O)(=O)c2ccc(/C=C/c3ccccc3)cc2O[C@@H]1CN(C)Cc1ccccc1 -19.9%, Cc1ccc(S(=O)(=O)Nc2ccc3c(c2)C(=O)N([C@H](C)CO)C[C@H](C)[C@@H](CN(C)C(=O)Nc2ccc4c(c2)OCO4)OCCCC[C@@H](C)O3)cc1 -34.5%, C[C@@H](C(=O)N(C)C[C@H]1OCc2ccccc2-c2c(n(C)c3ccccc23)C(=O)N([C@@H](C)CO)C[C@@H]1C)c1ccccc1 -70%, CN1c2ccc(C3=CCCCC3)cc2[C@@H]2[C@@H](CCN2C(=O)Nc2cc(F)ccc2F)[C@@H]1CO -41.1%, C/C=C/c1cnc2c(c1)C(=O)N([C@@H](C)CO)C[C@H](C)[C@H](CN(C)C(=O)CN1CCOCC1)O2 -2.24%, O=C(C[C@H]1CC[C@@H]2[C@H](COC[C@@H](O)CN2Cc2cc(F)cc(F)c2)O1)NC1CCC1 -26.6%, CC(C)CC#Cc1ccc([C@@H]2[C@@H](CO)N3C(=O)CN(C(=O)Nc4ccc(F)cc4)C[C@H]23)cc1 -28.4%, O=C(Cc1ccccc1)N1C[C@@H]2[C@H](c3ccccc31)[C@@H](CO)N2C(=O)C1CC1 -0.357%, COC(=O)C[C@H]1CC[C@@H]2[C@@H](COc3ccc(NC(=O)Nc4ccc(Cl)cc4)cc3C(=O)N2C)O1 9.95%, COc1ccc2c3c([nH]c2c1)[C@@H](CO)N(C(=O)NC(C)C)CC31CN(C(=O)C2CCCC2)C1 12.7%, Cn1cnc(S(=O)(=O)N2C[C@@H](O)COC[C@@H]3O[C@H](CC(=O)NC4CCC4)CC[C@H]32)c1 8.29%, C[C@@H]1CN([C@@H](C)CO)S(=O)(=O)c2ccc(-c3cccc(C#N)c3)cc2O[C@@H]1CN(C)Cc1cccc(F)c1 -39.8%, C/C=C/c1ccc([C@@H]2[C@H](CO)N(S(=O)(=O)Cc3ccccc3)C23CN(C(=O)C2CCOCC2)C3)cc1 -52%, C[C@H]1CN([C@@H](C)CO)C(=O)c2cccc(NC(=O)CCCCCC(=O)Nc3ccccc3N)c2O[C@@H]1CN(C)S(=O)(=O)c1cn(C)cn1 22.6%, COc1ccc2c3c([nH]c2c1)[C@H](CO)N(C(=O)C1CCC1)CC31CCN(Cc2cccc(F)c2)CC1 -43.8%, C[C@H](O)C#Cc1cnc2c(c1)C(=O)N([C@@H](C)CO)C[C@H](C)[C@@H](CN(C)C(=O)c1ccccc1)O2 20.4%, C[C@@H]1CN([C@@H](C)CO)C(=O)c2c(c3ccccc3n2C)-c2ccccc2CO[C@@H]1CN(C)S(=O)(=O)c1cccs1 -57.7%, COc1cccc(CNC(=O)C[C@@H]2C=C[C@@H](NC(=O)C3CCC3)[C@@H](CO)O2)c1 37.9%, CC(C)NC(=O)Nc1ccc2c(c1)CC(=O)N([C@H](C)CO)C[C@@H](C)[C@@H](CN(C)Cc1ccc(C(=O)Nc3ccccc3N)cc1)O2 -49.7%, CC=Cc1ccc2n(c1=O)C[C@@H]1[C@@H](CO)[C@H](C(=O)NCC)[C@H]2N1CCC(F)(F)F (mixture of isomers) 0.676%, O=C(C[C@H]1CC[C@H]2[C@@H](COC[C@@H](O)CN2CC2CCOCC2)O1)NCc1ccc(Cl)cc1 -4.66%, C[C@H]1CN([C@@H](C)CO)C(=O)c2c(c3ccccc3n2C)-c2ccccc2CO[C@@H]1CN(C)Cc1ccc2c(c1)OCCN2C -31.4%, CCC(=O)Nc1ccc2c(c1)C(=O)N(C)C[C@H](OC)[C@H](C)CN(Cc1ccccc1F)[C@H](C)CO2 -27.5%, CNC[C@H]1OCCCC[C@H](C)Oc2ccc(NC(=O)Nc3ccc(C(F)(F)F)cc3)cc2C(=O)N([C@H](C)CO)C[C@@H]1C -14.8%, CC(C)NC(=O)N(C)C[C@@H]1OCc2ccccc2-c2c(n(C)c3ccccc23)C(=O)N([C@@H](C)CO)C[C@H]1C 16%, Cc1ccccc1S(=O)(=O)N1CC(=O)N2[C@H](CO)[C@H](c3ccc(C#CCN(C)C)cc3)[C@H]2C1 -1.17%, COc1ccc2c3c(n(C)c2c1)[C@@H](CO)NCC31CN(S(=O)(=O)c2cccc(C)c2)C1 -18.8%, COc1ccc(NC(=O)Nc2ccc3c(c2)[C@H]2C[C@H](CC(=O)NC4CCCC4)O[C@@H](CO)[C@H]2O3)cc1 4.95%, COc1ccc2c3c([nH]c2c1)[C@H](CO)N(C(=O)c1ccccc1)CC31CCN(S(=O)(=O)c2cccs2)CC1 23.2%, Cc1ccc(S(=O)(=O)N2C[C@@H](O)COC[C@@H]3O[C@H](CC(=O)NCCCN(C)C)CC[C@H]32)cc1 -1.46%, CC(C)NC(=O)Nc1ccc2c(c1)C(=O)N([C@@H](C)CO)C[C@H](C)[C@H](CN(C)S(=O)(=O)c1ccc(Cl)cc1)OCCCC[C@H](C)O2 -79.5%

Activity change, active:
C[C@@H]1CN([C@@H](C)CO)C(=O)c2cc(NS(=O)(=O)c3ccccc3)ccc2O[C@@H]1CN(C)Cc1ccc(C(=O)Nc2ccccc2N)cc1 -83.2%, COc1ccc2c3c([nH]c2c1)[C@H](CO)N(C(=O)Nc1ccc(F)cc1)CC31CCN(CC2CCOCC2)CC1 -81.3%, C[C@@H]1CCCCO[C@H](CN(C)C(=O)Nc2cccc3ccccc23)[C@@H](C)CN([C@@H](C)CO)C(=O)c2cc(NC(=O)Nc3ccc(F)cc3)ccc2O1 -88.2%, CC(C)CC#Cc1ccc2c(c1)O[C@H](CN(C)Cc1ccccc1F)[C@@H](C)CN([C@@H](C)CO)S2(=O)=O -84.7%, Cc1ccc(S(=O)(=O)N(C)C[C@H]2OCCCC[C@H](C)Oc3ccc(NC(=O)Cc4ccccc4)cc3C(=O)N([C@@H](C)CO)C[C@@H]2C)cc1 -81.9%, O=C1CN(S(=O)(=O)c2ccccc2)C[C@H]2[C@H](c3ccc(C#CCc4ccccc4)cc3)[C@@H](CO)N12 -82.9%, C[C@H]1CN([C@@H](C)CO)C(=O)c2ccccc2-c2ccccc2CO[C@H]1CN(C)Cc1ccc(-c2ccccc2)cc1 -88.6%

Activity change, -91.7% (active) and -72.1% (inactive):
c1ccc(-c2ccc(C3[C@@H]4CN(Cc5cccnc5)C[C@H]3N4)cc2)cc1 (some centres undefined)
